# SW480 rerep: A quantitative high throughput screen for small molecules that induce DNA re-replication in SW480 colon adenocarcinoma cells; AID 624297, 2012; SW480 DNA re-replication, Hoechst DNA content imaging, 48 h; Potency, µM (series often up to 46.1 µM), for inactives: at the top dose re-replication activation, usual class: activators; hit rate 1.8% among 340,000; also: potency is read from the fitted curve at half-maximal effect; % of control where 0% means no effect; nearly all actives have a fitted effect of over 55% in size
#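 SW480 cells exposed to compounds for 48 hr at 37 C, 5% CO2, then Hoechst-stained 40 min. Nuclear DNA content imaged by fluorescence scanning (405 nm excitation, 500-530 nm emission); re-replication scored as increased high-intensity nuclei.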
# TDP1 cell noCPT: qHTS for Inhibitors of human tyrosyl-DNA phosphodiesterase 1 (TDP1): qHTS in cells in absence of CPT; DT40 Tdp1-/- hTDP1 cells, no CPT, ATP luminescence, 48 h; Potency, µM (titrated, usually from 46.2 µM), for the others: top-dose activity change, negative = growth inhibition, most hits filed as inhibitors; hit rate 15% among 420,000; AID 686978, 2013; also: potency is read from the fitted curve at half-maximal effect; % is scaled to controls: 0 for no effect and ±100 for the full control effect; nearly all actives have a fitted effect of over 55% in size
#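 Readout: luminescence from CellTiter-Glo after 30 min in the dark at RT. Cells: DT40 Tdp1-/- with stable hTDP1, 400/well. Exposure: compounds alone, ≥48 hr, 37 °C.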
# DT40 TDP1 CPT: qHTS for Inhibitors of human tyrosyl-DNA phosphodiesterase 1 (TDP1): qHTS in cells in presence of CPT | chicken DT40 Tdp1-/-;hTDP1 cells + 20 nM CPT, ATP luminescence, 48 h | hit rate 12% among 420,000 | Potency, µM (top dose mostly 46.2 µM), for the others: at the highest dose activity change, negative = growth inhibition, actives largely listed as inhibitors; also: potency is read from the fitted curve at half-maximal effect; % is scaled to controls: 0 for no effect and ±100 for the full control effect; nearly all actives have a fitted effect of over 55% in size
#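 Chicken DT40 Tdp1-/- cells stably complemented with human TDP1 were seeded at 400 cells/well in medium containing 20 nM camptothecin, exposed to pin-transferred compounds, and grown at 37 °C for at least 48 hr. Viability was read as ATP luminescence.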
# BCR signal inh: qHTS Assay to Find Inhibitors of Chronic Active B-Cell Receptor Signaling | ABC-DLBCL IkBa-CBG/CBR reporter, luminescence ratio, 4 h | Potency, µM (highest dose often 46.1 µM), inactives show at the top dose activity change, negative = inhibition, usual class: inhibitors | hit rate 0.05% among 340,000; active = well fitted inhibition curve with a large enough effect in the signal ratio, with a control signal flat, not every such curve was filed as active; inconclusive = small, poorly fitted or top-dose-only effect, or effect the other way, or a change in a side signal; the % refers to the signal ratio;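 also: potency is read from the fitted curve at half-maximal effect; plate controls were basal doxycycline-induced cells for no effect and cells given 10 µM MG132 for full effect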
#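 Compounds up to 46 uM were incubated four hours with TMD8 cells whose green CBG68 luciferase is fused to IkappaBalpha; red CBR luminescence normalised the signal, and concentration-effect curves were fitted to fusion, red and ratio data.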
# IL-1B inflam inh: qHTS for Inhibitors of Inflammasome Signaling: IL-1-beta AlphaLISA Primary Screen | THP-1 LPS/ATP IL-1B secretion, AlphaLISA, 16 h; hits give low values | activity change, % at 57.5 µM | hit rate 4.7% among 360,000; in the data active = activity change below about -50%; inconclusive = mostly about -30% to -49%; also: % is scaled to controls: 0 for no effect and ±100 for the full control effect
#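 Secreted IL-1B measured by AlphaLISA bead assay after 16 h compound exposure of THP-1 cells; compounds (final up to 57.5 uM) added 1 h before LPS (250 ng/mL) and ATP (1.25 mM) stimulation; lower signal means less secretion.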
# MCF10A rereplic: A quantitative high throughput screen for small molecules that induce DNA re-replication in MCF 10a normal breast cells; hit rate 2.9% among 350,000; MCF 10A DNA re-replication, Hoechst nuclear intensity, 48 h; AID 624296, 2012; Potency, µM (series often up to 46.1 µM), inactives show at the top dose activity, positive = re-replication, hits mostly activators; also: potency is read from the fitted curve at half-maximal effect; % of control where 0% means no effect; nearly all actives have a fitted effect of over 50% in size
# Starred values were filed as active, the others as inactive; ? = inconclusive; · = no result given; [ ] = another dose, or the depositor's remark. A selection: hits, their analogues and other compounds. The true share with any hit is near 19%. Unless noted, calls follow the shape of the dose curve; as a rule, active = well fitted curve in the direction sought with a large enough effect; inconclusive = small, poorly fitted or top-dose-only effect, or another doubt; inactive = no such curve, though single readings can be large; an effect the other way counts as inactive or inconclusive.
SMILES,SW480 rerep,TDP1 cell noCPT,DT40 TDP1 CPT,BCR signal inh,IL-1B inflam inh,MCF10A rereplic
CC(NCCN(C)C)C1CCC2C3CCc4cc(O)ccc4C3CCC12C (centres undefined),?,1.6µM*,?,·,-102*,28%
O=C(NC1CC1)c1[nH]c(C(F)(F)F)nc1-c1ccccc1,·,-1%,-9%,·,-9,·
CC(=O)C[C@H]1SC[C@@H](C(C)C)N1S(=O)(=O)c1ccc(C)cc1,·,13µM*,9.2µM*,·,8,·
O=C(Nc1nc2ccccc2n1CCN1CCCCC1)c1ccco1,?,?,?,1%,0,9%
C(=N\Nc1nc2ccccc2s1)/c1ccc2c(c1)OCO2,-4%,?,-20%,?,-19,20%
COC(=O)c1cc2oc3ccccc3c2n1CC(=O)Nc1ccc(C)cc1C,·,-3%,?,·,·,·
COc1ccc(NS(=O)(=O)c2cc3c(cc2C)N(C(C)=O)CCO3)cc1OC,-14%,?,-25%,1%,16,-1%
CC(C)(C)OC(=O)N/N=C/c1cccn1-c1ccc([N+](=O)[O-])cc1,?,-11%,10%,0%,-11,28%
CC(=O)N1CCCc2cc(S(=O)(=O)N(C)CC(=O)Nc3ccc(F)c(Cl)c3)ccc21,·,21µM*,10µM*,·,·,·
CCc1ccc(CNc2ncnc3onc(-c4ccc(Cl)cc4)c23)cc1,·,16µM*,-17%,·,·,·
Cc1cccc(NC(=O)N(C)Cc2cccs2)c1,1%[9.22 µM],-18%,1%,-8%,-2,-2%
CCOC(=O)c1cc2nc(Nc3ccc(OC)cc3)sc2s1,?,-11%,-14%,?,-1,4.6µM*
O=C(c1n[nH]c2c1CCCC2)N1CCOc2ccc(C(O)C3CCCCC3)cc2C1 (centres undefined),·,-27%,-25%,·,·,·
CCCOc1ccc(C(=O)Nc2cccnc2)cc1,-8%,?,?,-14%,-19,5%
Cc1cc(C)cc(NC(=O)[C@H](Cc2c[nH]c3ccccc23)NC(=O)[C@@H]2Cc3ccccc3CN2)c1,18µM*,?,?,?,24,21µM*
NC1=NC(c2ccc(Cl)cc2)N(c2ccc(S(N)(=O)=O)cc2)C(N)=N1 (centres undefined),-12%,-5%,5%,0%,-21,-13%
Cc1ccccc1N1CCN(C(=O)c2ccccc2NC(=O)/C=C\C(=O)O)CC1,1%,?,?,1%,-19,-5%
COc1ccccc1C(NC(=O)C1CCN(CCOc2ccc3ccccc3c2)CC1)c1ccccn1 (centres undefined),·,15µM*,15µM*,·,?,·
O=C(CC1C(=O)NCCN1CC1CCCCC1)NCc1ccc(F)cc1F (centres undefined),-2%,-18%,-1%,-3%,-66*,8%
COc1ccc(NCc2ccc3c(c2)OCO3)cc1Cl,2%,-16%,-12%,1%,-93*,2%
CCc1nnc(NC(=O)CSc2nc3cc4c(cc3cc2C)OCCO4)s1,-1%,-22%,-15%,1%,2,17%
O=S(=O)(Nc1ccc(-c2nc3cccnc3s2)cc1)c1ccc(Cl)s1,-2%,?,?,?,9,8.2µM*
COCCCNC1=C(Cl)C(=O)c2ccccc2C1=O,24%,?,?,20%,-7,?
CSc1sc2ccccc2[n+]1CCCS(=O)(=O)[O-],-2%,-5%,-17%,-2%,5,-1%
CCOC(=O)c1c(C)[nH]c(C)c1S(=O)(=O)N(C)CC(=O)N1CCN(c2cccc(Cl)c2)CC1,·,?,?,2%,·,·
SMILES,SW480 rerep,TDP1 cell noCPT,DT40 TDP1 CPT,BCR signal inh,IL-1B inflam inh,MCF10A rereplic
CN1CCN(CCOCCOc2ccc(Br)cc2Cl)CC1,5%,?,?,5%,0,?
N#Cc1cnn(-c2ccccc2)c1NC(=O)CN1CCN(c2ccccc2)CC1,-8%,23µM*,?,-7%,37,3%
CC(=O)c1cc2cccc(OC3(C)CCN(Cc4ccc(-c5ccccn5)cc4)C3)c2o1 (centres undefined),·,18µM*,?,·,-19,·
Cc1c(C(=O)Nc2ccc(F)cc2)oc2ccc(S(=O)(=O)N3CCCCCC3)cc12,·,18µM*,18µM*,?,·,·
O=C(CSc1nnc(Cc2ccccc2)n1-c1cccc(Cl)c1)NNC(=O)Cc1ccccc1,·,-15%,-5%,-3%,0,9%
Cc1ccc(OCCn2c(=S)[nH]c3ccccc32)c(C(C)C)c1,4%,?,26µM*,-3%,30,?
O=S(=O)(Cc1ccccc1Cl)NCCc1ccc(F)cc1,?,-14%,-13%,-2%,-14,3%
O=C(/C=C/c1ccco1)NC(=S)Nc1ccccc1,18%,26µM*,-28%,-11%,-20,25%
Cc1ccc(CNCc2cn[nH]c2-c2ccc(C)cc2)cc1,·,13µM*,7.9µM*,·,·,·
COc1ccc(O)c(CN2CCN(C/C=C/c3ccccc3)CC2)c1,-7%,-28%,-24%,-6%,-15,43%

# Compound activity deposited in PubChem BioAssay by National Center for Advancing Translational Sciences (NCATS).
